Results filed as inconclusive are left out. Where a call stands in place of a potency, no number is given. The source made the active and inactive calls. Calls come from the whole dose curve; as a rule, active = well fitted curve in the direction sought with a large enough effect; inconclusive = small, poorly fitted or top-dose-only effect, or another doubt; inactive = no such curve, though single readings can be large; an effect the other way counts as inactive or inconclusive. Residues, ends and D or L forms follow the SMILES beside them. *: point of attachment. Cbz = O=C(OCc1ccccc1)*

Sequence of Chromobox protein homolog 1 (Homo sapiens) (P83916 whole entry, looked up): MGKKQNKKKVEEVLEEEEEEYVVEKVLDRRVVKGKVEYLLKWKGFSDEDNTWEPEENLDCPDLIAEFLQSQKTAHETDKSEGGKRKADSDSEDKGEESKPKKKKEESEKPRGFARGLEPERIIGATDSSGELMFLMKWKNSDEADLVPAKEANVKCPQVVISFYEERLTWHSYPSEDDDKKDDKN
Sequence of Methanococcus maripaludis chaperonin (MmCpn) (Q6LX38 1-543): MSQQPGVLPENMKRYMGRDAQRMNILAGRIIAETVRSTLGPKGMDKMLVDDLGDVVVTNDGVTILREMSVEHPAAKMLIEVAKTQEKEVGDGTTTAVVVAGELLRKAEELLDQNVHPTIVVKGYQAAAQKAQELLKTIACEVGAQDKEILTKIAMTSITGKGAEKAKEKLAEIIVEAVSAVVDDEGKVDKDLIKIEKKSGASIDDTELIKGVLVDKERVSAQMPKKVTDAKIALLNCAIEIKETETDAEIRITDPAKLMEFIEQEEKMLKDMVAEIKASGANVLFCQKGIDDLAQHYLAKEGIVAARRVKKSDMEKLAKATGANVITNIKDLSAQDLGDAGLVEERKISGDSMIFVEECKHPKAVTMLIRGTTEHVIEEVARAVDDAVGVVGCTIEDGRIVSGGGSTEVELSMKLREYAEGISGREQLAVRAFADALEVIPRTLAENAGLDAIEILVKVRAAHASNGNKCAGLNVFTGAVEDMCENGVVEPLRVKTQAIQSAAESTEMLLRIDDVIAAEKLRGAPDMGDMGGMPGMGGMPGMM

For one assay, the target named is Chromobox protein homolog 1 (Homo sapiens) (UniProt P83916). Description: qHTS Validation Assay for Inhibitors of HP1-beta Chromodomain Interactions with Methylated Histone Tails (AID 488953). Note: nearly all actives have a fitted effect of over 50% in size. Note: potency is the fitted concentration of half-maximal effect. As to conditions: HP1-beta chromodomain / methylated histone peptide binding assay; series mostly up to 114 µM. An outline of the steps:
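HP1-beta (50 nM) preformed 30 min with biotinylated H3(1-18)K9me3 peptide (50 nM) in PBS pH 7.4, 0.01% Tween-20. Compounds added for 30 min at room temperature. Complex disruption read by AlphaScreen with streptavidin donor/nickel chelate acceptor beads (10 ug/mL each).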
In general terms: Quantitative high-throughput screening tests each substance at several concentrations.
As to `N=C(N)c1ccc(OCCCCCOc2ccc(C(=N)N)cc2)cc1` (tested in a mixture with another compound), the Potency entry is “inactive”. Consider `CC(O)C(O)[C@H]1CNc2nc(N)[nH]c(=O)c2N1` (stereo partly specified), for which the Potency entry is “inactive”. Take `Cc1nc2c(OCc3ccccc3)cccn2c1CC#N`: the Potency entry is “inactive”.

For `CC(=O)SC1CC2=CC(=O)CC[C@]2(C)C2CC[C@@]3(C)C(CC[C@@]34CCC(=O)O4)C12` (stereo partly specified), the Potency result is “inactive”.

As for `COc1ccc(CCn2nnnc2C2(c3ccc(C)cc3)CC2)cc1`, the Potency result is “inactive”. On the same count and under the same terms, then `CC(C)[C@@H]1CC[C@@H](C)C[C@@H]1P(=O)(c1ccccc1)c1ccccc1`, with “inactive”. `CCCCOc1cc(CC2CNC(=O)N2)ccc1OC` (stereo unspecified): the Potency result was “inactive”. Still for that read-out and setting: under `Nc1ncnc2c1ncn2C1CCCO1` (stereo unspecified) stands 0.006 µM (active); under `O=C(O)C1=CC(=C(c2ccc(O)c(C(=O)O)c2)c2ccc(O)c(C(=O)O)c2)C=CC1=O`, 0.199 µM (active). `CCCn1c(=O)c(C)cn2nc(N)nc12`: the Potency result was “inactive”. The same measure, in the same setting: under `C=CC1(C)CC(=O)C2(O)C(C)(O1)C(OC(C)=O)C(O)C1C(C)(C)CCC(O)C12C` (stereo unspecified) stands “inactive”. For the molecule `CC(C)[C@H](NC(=O)OCc1ccccc1)C(=O)N[C@H](C=O)Cc1ccccc1` (Cbz-Val-Phe-aldehyde), the Potency result was “inactive”.

Turning to `NC(=Nc1ccccc1)NC(=O)c1nc(Cl)c(N)nc1N`, the Potency entry is “inactive”.

For the molecule `N[C@H](C(=O)O)[C@H](Cc1ccccc1)C(=O)O`, the Potency entry is “inactive”. On to `Nc1nc2c(nc(Br)n2C2OC3COP(=O)(O)O[C@@H]3C2O)c(=O)[nH]1` (stereo partly specified), for which the Potency result is “inactive”. As to `NCC(O)C1CCCCCCC1` (stereo unspecified), the Potency entry was “inactive”. As to `O=c1ccc2c(OCCCCc3ccccc3)c3ccoc3cc2o1`, the Potency entry was “inactive”. As for `Cc1nc(N=Nc2cc(S(=O)(=O)O)c3cc([N+](=O)[O-])cc(S(=O)(=O)O)c3c2)c(COP(=O)(O)O)c(C=O)c1O`, the Potency is 28.2 µM (active). Still for that read-out and setting: under `CN1CC(O)C(O)C(O)C1CO` (stereo unspecified) stands “inactive”. As to `CCCCCCCCCCCCCCSCC(=O)O`, the Potency is 50.1 µM (active). Regarding `CCCCCCC/C=C\CCCCCCCCC(=O)O`, the Potency entry was “inactive”.

For the molecule `Cc1ccc([N+](=O)[O-])cc1S(=O)(=O)N(C)C`, the Potency entry is “inactive”.

As for `C=C1C[C@@]23CC[C@H]4[C@@](C)(CCC[C@@]4(C)C(=O)O)[C@@H]2CC[C@]1(O)C3`, the Potency result was “inactive”.

As to `CCCCCCC(=O)OC1CC(C)(C)NC(C)(C)C1`, the Potency entry is “inactive”.

A further assay addresses Methanococcus maripaludis chaperonin (MmCpn) (UniProt Q6LX38). Description: High-Throughput Screening for Modulators of Cytosolic Chaperonin Activity: MmCpn Primary Screen (AID 488978).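 Note: 50 nM MmCpn enzyme hydrolysing 30 µM ATP at 37 °C.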 As to conditions: Purified MmCpn ATPase activity, ADP HTRF detection, 10 min; series mostly up to 76.9 µM. An outline of the steps:
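Steps: chaperonin 50 nM final; add compound, 5 min RT; start with ATP, 30 uM final; hold 10 min at 37C; add ADP Transcreener HTRF reagent, 5 min; read ex 320, em 590 and 665 nm.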
Background: TR-FRET usually uses a lanthanide donor and a delayed reading to cut background.
`CC(O)C(O)[C@H]1CNc2nc(N)[nH]c(=O)c2N1` (stereo partly specified): the result was inactive. `N#C/C(=C\c1ccc(O)c(O)c1)C(=O)NCCCNC(=O)/C(C#N)=C/c1ccc(O)c(O)c1`: the molecule was called inactive.

Consider `Cc1nc2c(OCc3ccccc3)cccn2c1CC#N`, for which the result was inactive. On the same count and under the same terms, under `O=C(O)C1=CCCN(CCON=C(c2ccccc2)c2ccccc2)C1` stands “inactive”; under `CC(=O)SC1CC2=CC(=O)CC[C@]2(C)C2CC[C@@]3(C)C(CC[C@@]34CCC(=O)O4)C12` (stereo partly specified), “inactive”. Take `COc1ccc(CCn2nnnc2C2(c3ccc(C)cc3)CC2)cc1`: the result was inactive. For the molecule `CC(C)[C@@H]1CC[C@@H](C)C[C@@H]1P(=O)(c1ccccc1)c1ccccc1`, the call was inactive. Same read-out and setting: then `CCCCOc1cc(CC2CNC(=O)N2)ccc1OC` (stereo unspecified), with “inactive”. `O=c1cc(O)cc(/C=C/c2ccc(O)c(O)c2)o1`: the outcome was inactive. Still for that read-out and setting: then `Nc1ncnc2c1ncn2C1CCCO1` (stereo unspecified), with “inactive”. Consider `O=C(O)C1=CC(=C(c2ccc(O)c(C(=O)O)c2)c2ccc(O)c(C(=O)O)c2)C=CC1=O`, for which the result was inactive. For the molecule `CCCn1c(=O)c(C)cn2nc(N)nc12`, the outcome was inactive. Turning to `C=CC1(C)CC(=O)C2(O)C(C)(O1)C(OC(C)=O)C(O)C1C(C)(C)CCC(O)C12C` (stereo unspecified), the result was inactive.

As to `CC(C)C[C@H](NC(=O)C1OC1C(=O)O)C(=O)NCCCCN=C(N)N` (stereo partly specified), the outcome was inactive. As to `O=C(O)CCC/C=C\C[C@@H]1[C@@H](/C=C/[C@H](O)C2Cc3ccccc3C2)[C@@H](F)C[C@@H]1O`, the result was inactive.

In the case of `NC(=Nc1ccccc1)NC(=O)c1nc(Cl)c(N)nc1N`, the molecule was called inactive. On to `N[C@H](C(=O)O)[C@H](Cc1ccccc1)C(=O)O`, for which the outcome was inactive. In the case of `CC(=O)O[C@H]1Cc2ccccc2N(C(N)=O)c2ccccc21`, the call was inactive. Same read-out and setting: then `Cc1ccc2c(c1)C(N1CCN(C)CC1)=Nc1cccnc1N2`, with “inactive”; and `NS(=O)(=O)c1cccc2c1c([N+](=O)[O-])cc1nc(O)c(O)nc12`, with “inactive”. Same read-out and setting: then `Nc1nc2c(nc(Br)n2C2OC3COP(=O)(O)O[C@@H]3C2O)c(=O)[nH]1` (stereo partly specified), with “inactive”. Turning to `NCC(O)C1CCCCCCC1` (stereo unspecified), the outcome was inactive. Regarding `CCN(c1nc(N)c(C(=O)N=C(N)N)nc1Cl)C(C)C`, the outcome was inactive. Still for that read-out and setting: under `O=c1ccc2c(OCCCCc3ccccc3)c3ccoc3cc2o1` stands “inactive”. Take `CC(C)NC[C@H](O)COc1cccc2ccccc12`: the result was inactive. On the same count and under the same terms, under `Cc1nc(N=Nc2cc(S(=O)(=O)O)c3cc([N+](=O)[O-])cc(S(=O)(=O)O)c3c2)c(COP(=O)(O)O)c(C=O)c1O` stands “inactive”. For `CCCCCCCCCCCCCCSCC(=O)O`, the molecule was classed as inactive. As for `CCCCCCC/C=C\CCCCCCCCC(=O)O`, the molecule was classed as inactive. Still for that read-out and setting: then `C=C1C[C@@]23CC[C@H]4[C@@](C)(CCC[C@@]4(C)C(=O)O)[C@@H]2CC[C@]1(O)C3`, with “inactive”; and `O=C(O)c1ccccc1Nc1cccc(OCc2ccc3ccccc3n2)c1`, with “inactive”; and `CCCCCCC(=O)OC1CC(C)(C)NC(C)(C)C1`, with “inactive”. With `O=C(O)/C(=C/c1c(C(=O)O)[nH]c2cc(Cl)cc(Cl)c12)c1ccccc1`, the outcome was inactive.

The values are drawn from PubChem BioAssay (NCATS).
